PLC-beta3 inh – PLC-beta3 (human) inhibition, primary screen; Q01970; Purified PLC-beta3, fluorogenic substrate, fluorescence; inhibition, % at 12.2 µM; actives 0.18% (n = 370,000); AID 720704; in the data active = inhibition above about 11%;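 note: 0% = median of compound wells on plate and 100% = full blocker control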
KLK7 zymogen act – activators of human kallikrein-7 zymogen. activation, % at 7 µM. actives 0.9% (n = 370,000). purified proKLK7, EDANS-DABCYL substrate fluorescence; 100% is mature enzyme control, 0% vehicle. P49862;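 active = activation above the mean of all tested compounds plus 3 SD, computed per campaign excluding outliers beyond control limits, cut at about 13% in these data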
Target sequence (P49862 whole entry, looked up): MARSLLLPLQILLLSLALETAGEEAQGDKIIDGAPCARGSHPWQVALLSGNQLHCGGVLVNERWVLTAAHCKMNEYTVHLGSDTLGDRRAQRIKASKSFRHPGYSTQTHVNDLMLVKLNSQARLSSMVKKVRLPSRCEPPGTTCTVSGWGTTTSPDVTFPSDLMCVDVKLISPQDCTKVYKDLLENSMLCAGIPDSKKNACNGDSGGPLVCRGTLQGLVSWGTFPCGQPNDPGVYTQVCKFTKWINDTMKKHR
PLCg1 inh – PLC-gamma1 (human) inhibition, primary screen. actives 0.84% (n = 370,000). purified PLC-gamma1, fluorogenic substrate, fluorescence. inhibition, % at 12.2 µM. P19174. AID 720700; in the data active = inhibition above about 9.5%
ADAM17 inh – inhibits human ADAM17. actives 0.83% (n = 370,000). inhibition, % at 6.95 µM. recombinant ADAM17, EDANS/DABCYL FRET peptide cleavage. P78536;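 active = inhibition above the mean of compounds lying between control limits plus 3 SD, set per campaign, cut at about 8.5% in these data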;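 note: 0% = DMSO-only wells as the low control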
ADAM10 inh – ADAM10 inhibition, QFRET primary screen; O14672; recombinant ADAM10, EDANS/DABCYL FRET peptide cleavage, 3 h; inhibition, % at 7 µM; actives 0.62% (n = 370,000); AID 720582;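 active = inhibition above a per-campaign cutoff equal to the mean of compounds falling between control-based bounds plus 3 SD, cut at about 20% in these data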;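 note: 0% = DMSO wells while the 100% control is not disclosed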
ADAM10 confirm – confirmation of inhibitors of human ADAM10; shares compounds with ADAM10 inh; inhibition, % at 6.95 µM; AID 743208; actives 1% (n = 2,100); ADAM10 QFRET peptide cleavage, EDANS fluorescence;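 active = inhibition above about 20% chosen separately for each screening run, limit read from the data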;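 note: 0% = DMSO wells and 100% = marimastat wells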
ADAM17 counter – counter-screen for ADAM10 exosite inhibitors: inhibitors of human ADAM17; shares compounds with ADAM10 inh; ADAM17 QFRET peptide cleavage, EDANS fluorescence; inhibition, % at 6.95 µM; actives 0.5% (n = 2,100);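 active = mean triplicate inhibition above the solvent-only control wells' mean plus 3 SD, cut at about 12% in these data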;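 note: 0% = DMSO wells and 100% = marimastat wells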
ADAM10 ctr – counter-screen for ADAM17 exosite inhibitors: inhibitors of human ADAM10; shares compounds with ADAM17 inh; recombinant ADAM10, EDANS/DABCYL FRET peptide cleavage, 3 h; inhibition, % at 6.95 µM; actives 47% (n = 2,900); AID 743256;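 active = mean inhibition over the triplicate runs exceeds the activity threshold set in the earlier primary screen, cut at about 20% in these data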;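 note: 0% = DMSO wells and 100% = marimastat wells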
ADAM17 confirm – human ADAM17 inhibition, confirmation. recombinant ADAM17, EDANS/DABCYL QFRET peptide cleavage. shares compounds with ADAM17 inh. inhibition, % at 6.95 µM. actives 65% (n = 2,900);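 active = mean inhibition across replicates above the hit cutoff set in the primary screen, cut at about 8.5% in these data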;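 note: 0% = DMSO wells and 100% = marimastat wells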
* = called active by the depositor; . = not tested or not shown. Sampled rows, rich in hits. Any-hit rate of the full collection: about 2.9%.

SMILES	PLC-beta3 inh	KLK7 zymogen act	PLCg1 inh	ADAM17 inh	ADAM10 inh	ADAM10 confirm	ADAM17 counter	ADAM10 ctr	ADAM17 confirm
O=C(Nc1cccc(F)c1)c1cc(S(=O)(=O)NCCC2=CCCCC2)ccc1F	-8	0	2	9.1*	24*	8	2	22*	14*
O=C(CN1C(=O)C2CCCCN2C(=O)c2ccccc21)N1CCCC1 (stereo not given)	0	0	1	-2	-10	.	.	.	.
COc1cccc(CNC(=O)[C@H]2CCCN2C(=O)[C@H]2CCCN2C(=O)c2cccc3ccccc23)c1	1	0	0	0	-1	.	.	.	.
N#Cc1nc(COc2ccc(Cl)cc2)oc1N1CCN(Cc2ccccc2)CC1	4	1	5	8.6*	22*	1	1	26*	16*
COc1ccc(C(C)(C)C)cc1NC(=O)Nc1ccc2c(c1)OCO2	2	0	3	10*	24*	5	2	41*	24*
COC(=O)[C@]12C[C@H](CC(=O)NCCCCc3ccccc3)C(=O)N(Cc3ccc4c(c3)OCO4)C1=C[C@H](C(C)C)O[C@@H]2C1CC1	0	0	3	6	21*	6	3	.	.
CCN(CC)C(=O)COc1c(-c2ccco2)oc2ccccc2c1=O	-87	4	-61	-94	-251	.	.	.	.
CCn1c(Cn2nnc(-c3ccccc3)n2)nnc1SCc1ccc(Cl)c(Cl)c1	2	0	4	9.1*	26*	8	2	32*	18*
NC(=O)[C@H]1CC2(CC(c3cccc(NC(=O)COc4ccc(Cl)cc4)c3)=NO2)CN1C(=O)C(c1ccccc1)c1ccccc1 (stereo not given in full)	2	1	5	12*	31*	12	4	30*	15*
Cc1ccccc1N1C(=O)C(Oc2ccc(Cl)cc2)C1CNCCCOC(C)C (stereo not given)	2	0	5	0	9	.	.	.	.
Cc1ccc(/C=C2/SC(=S)N(CCCC(=O)Nc3ccc(O)cc3)C2=O)cc1	-1	0	1	4	4	.	.	.	.
CN(C)[C@@H]1CCN(c2cccc3c2S(=O)(=O)N(C2CC2)CCCO3)C1	-1	0	-4	-8	-10	.	.	.	.
OC(c1ccc(F)c(F)c1)c1nc(-c2cccc(C(F)(F)F)c2)cs1 (stereo not given)	-3	0	-3	9.4*	26*	4	2	18	14*
CCOC(=O)c1nn(-c2ccccc2)c(=O)c2c(N)scc12	-63	2	-52	-6	-8	.	.	.	.
COc1ccc2c(c1)C1C=CCC1C(c1cc3c(cc1Br)OCO3)N2 (stereo not given)	-7	0	3	9.1*	22*	3	2	-3	0
CC(=O)OC1[C@H](Oc2c(O)c(C)c3c4c2[C@@H](C)CC[C@@H]4[C@@H](C)C[C@@H]3C=C(C)C)OC[C@@H](O)[C@@H]1O (stereo not given in full)	4	0	-2	4	6	.	.	.	.
CC1(C(=O)NS(=O)(=O)c2cccs2)CCN1C(=O)CC1CCCCC1 (stereo not given)	-3	1	2	-6	-10	.	.	.	.
COc1ccc(C)cc1NC(=O)CSc1nnc(COc2ccccc2)n1Cc1ccco1	3	0	9	6	15	.	.	.	.

Bioassay records from PubChem BioAssay.
